# Assay results as given in PubChem BioAssay.
# Calls of active or inactive are those of the source.
# Assay: PSAC antagonists in infected red cells, primary screen, cell-based, P. falciparum Indochina, OD700, 18 h (AID 1157)
# Settings: P. falciparum Indochina infected erythrocytes, osmotic lysis OD700, 18 h; higher = more signal, called active from +8 up or from −8 down
row,SMILES,z-score
1,COc1cc(NN2C(C(O)c3cc(OC)c(OC)c(OC)c3)C=CC3C(=O)N(C)C(=O)C32)cc(OC)c1OC (centres undefined),0.853 (inactive)
2,COc1cc(OC)c(C(O)C2C=CC3C(=O)N(Cc4ccccc4)C(=O)C3N2n2cnnc2)cc1Br (centres undefined),-2.29 (inactive)
3,C=CCC(OC(C)=O)[C@@H]1[C@@H](N(Cc2cc3ccccc3o2)C(=O)Cc2ccc(F)cc2)c2cc(OCCCO)ccc2N1C(=O)Cc1ccc2ccccc2c1 (some centres undefined),0.184 (inactive)
4,COc1ccc(CCNC(=O)[C@@H]2c3ccccc3C(=O)N(C3CCCCC3)[C@H]2c2ccc(CO)cc2)cc1,0.0567 (inactive)
5,C[N+](C)(C)CCCC[C@@H]1NC(=O)[C@@H]2C[C@H](C(=O)NCCCCCCN)[C@H](c3cccc(OCCO)c3)N2C1=O,0.229 (inactive)
6,O=C1C2C=CC(C(O)C3CC=CCC3)N(Nc3ccccc3)C2C(=O)N1c1ccccc1 (centres undefined),-1.33 (inactive)
7,O=C1C2C=CC(C(O)c3ccco3)N(Nc3ccccc3F)C2C(=O)N1c1ccccc1 (centres undefined),0.975 (inactive)
8,COC(=O)c1c(CC[C@@H](CO)NC(=O)N2CCC[C@H]2Cn2cc(C3(O)CCCCC3)nn2)oc(C(C)=O)c1C(=O)OC,0.163 (inactive)
9,C=C(/C(=C/C[C@H](OC(=O)c1ccncc1)c1ccc(CO)o1)c1cnc2ccccc2c1)C(C)C,0.528 (inactive)
10,COCC(=C=CC[C@H](O)c1ccccc1OCCO)C[C@H](O)c1ccccn1,0.382 (inactive)
11,CC(C)c1ccc(NN2C(C(O)c3ccc(F)cc3)C=CC3C(=O)N(c4ccccc4)C(=O)C32)cc1 (centres undefined),1.44 (inactive)
12,CO[C@H]1O[C@H](CO)[C@@H](OC(=O)Nc2ccc3c(c2)OCO3)[C@H](OC(=O)Nc2ccc3c(c2)OCO3)[C@@H]1OC(=O)Nc1ccc2c(c1)OCO2,0.742 (inactive)
13,CCCNC(=O)[C@@H]1c2ccccc2C(=O)N(Cc2ccc(OC(F)(F)F)cc2)[C@H]1c1ccc(CO)cc1,-0.406 (inactive)
14,CCOC(=O)C[C@H]1[C@H](OC(=O)c2cc3ccccc3oc2=O)[C@@H](NC(=O)c2ccccc2)c2cc(OCCCO)ccc2N1C(=O)c1ccccc1,-2.88 (inactive)
15,CCCNC(=O)[C@@]1(C)c2ccccc2C(=O)N(c2ccc(C)cn2)[C@H]1c1ccc(CO)cc1,0.0101 (inactive)
16,CC(C)C(O)C1C=CC2C(=O)N(c3ccccc3)C(=O)C2N1Nc1ccccc1 (centres undefined),-0.741 (inactive)
17,CCCCC(CC)C(O)C1C=CC2C(=O)N(c3ccccc3)C(=O)C2N1Nc1ccc(C#N)cc1 (centres undefined),1.54 (inactive)
18,COc1ccc(CCNC(=O)[C@@]2(Cc3ccccc3I)c3ccccc3C(=O)N(C3CCCCC3)[C@H]2c2ccc(CO)cc2)cc1,-0.31 (inactive)
19,[N-]=[N+]=Nc1ccccc1C[C@@]1(C(N)=O)N=C(c2ccc(OCCCO)cc2)O[C@@H]1c1ccccc1N=[N+]=[N-],1.35 (inactive)
20,C=CCN1C(=O)[C@]2(CCS(=O)(=O)c3ccccc3)N=C(c3ccc(OCCCO)cc3)O[C@@H]2c2ccccc21,4.76 (inactive)
21,NC(=O)NCC#Cc1ccc2c(c1)[C@]1(C(=O)N2)[C@H](c2ccccc2OCCO)N2[C@H](c3ccccc3)[C@H](c3ccccc3)OC(=O)[C@H]2[C@@H]1C(=O)O,0.0482 (inactive)
22,NCCCCCNC(=O)[C@H]1C[C@H]2C(=O)N3CCC[C@H]3C(=O)N2[C@H]1c1cccc(OCCO)c1,0.301 (inactive)
23,COc1ccc([Si](C)(C)[C@@H]2[C@@H](CCO)O[C@]3(C(=O)N(Cc4cccc(NC(=O)[C@H](C)O)c4)c4ccccc43)[C@H]2C)cc1,1.35 (inactive)
24,CCCCN1CC=CC23O[C@@H]4/C=C\CCCOC(=O)C4[C@H]2C(=O)N(CCO)[C@@H]3C1=O (some centres undefined),0.628 (inactive)

# Assay: modulators of S6 phosphorylation in cells, primary screen, cell-based, A549, cytoblot, luminescence, serum-stimulated (AID 1158);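 further: serum-stimulated A549 lung adenocarcinoma cells; signal is phosphorylated S6 detected by cytoblot immunostaining with HRP secondary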
# Settings: A549 phospho-S6 cytoblot, 5 h, higher = more signal
row,SMILES,z-score
1,[N-]=[N+]=NCc1ccccc1[C@@H]1OC(c2ccc(OCCCO)cc2)=N[C@]1(CCS(=O)(=O)c1ccccc1)C(=O)O,-0.0381
2,CC1CC/C=C\[C@H]2OC34C=CCN(c5ccc(Cl)cc5)C(=O)[C@H]3N(C(C)CO)C(=O)[C@]4(C)C2C(=O)O1 (some centres undefined),0.116
3,C=CC[C@]1(C(=O)N2CCCCC2)N=C(c2ccc(OCCCO)cc2)O[C@H]1c1ccccc1CN=[N+]=[N-],0.83
4,COc1ccc([Si](C)(C)[C@H]2[C@H](CC(=O)N3CCC[C@H]3CO)O[C@@]3(C(=O)N(Cc4ccc(N5CCOC5=O)cc4)c4ccccc43)[C@@H]2C)cc1,0.0491
5,Cc1cc(C)c(C(O)C2C=CC3C(=O)N(c4ccccc4)C(=O)C3N2Nc2ccccc2F)c(C)c1 (centres undefined),-0.855
6,CC[C@@H]1O[Si](C(C)C)(C(C)C)c2c1cc(-c1cc(C)c(OC)c(C)c1)nc2-c1ccc(Oc2ccccc2)cc1,0.189
7,O[C@@H](Cc1ccccc1)[C@@H](/C=C/C1CC1)N(CC#Cc1ccccc1)Cc1ccccc1Br,0.131
8,COC(=O)C/C=C/C[C@]1(O)C(=O)N(C)c2ccccc21,1.26
9,C=CC[C@@]1(C(=O)NCCCOC)N=C(c2ccc(OCCCO)cc2)O[C@@H]1c1ccccc1N=[N+]=[N-],-0.217
10,COC(=O)[C@@H]1N=C(c2ccc(OCCCO)cc2)O[C@@H]1C,0.299
11,CCCC=C(CCC)[C@@H](NC(=O)c1cccs1)c1ccc(C(=O)OC)cc1,1.28
12,COc1cc(NN2C(C(O)c3cc(OC)c(OC)c(OC)c3)C=CC3C(=O)N(C)C(=O)C32)cc(OC)c1OC (centres undefined),-0.402
13,COc1cc(OC)c(C(O)C2C=CC3C(=O)N(Cc4ccccc4)C(=O)C3N2n2cnnc2)cc1Br (centres undefined),1.71
14,C=CCC(OC(C)=O)[C@@H]1[C@@H](N(Cc2cc3ccccc3o2)C(=O)Cc2ccc(F)cc2)c2cc(OCCCO)ccc2N1C(=O)Cc1ccc2ccccc2c1 (some centres undefined),-0.213
15,COc1ccc(CCNC(=O)[C@@H]2c3ccccc3C(=O)N(C3CCCCC3)[C@H]2c2ccc(CO)cc2)cc1,0.491
16,C[N+](C)(C)CCCC[C@@H]1NC(=O)[C@@H]2C[C@H](C(=O)NCCCCCCN)[C@H](c3cccc(OCCO)c3)N2C1=O,0.38
17,O=C1C2C=CC(C(O)C3CC=CCC3)N(Nc3ccccc3)C2C(=O)N1c1ccccc1 (centres undefined),0.879
18,O=C1C2C=CC(C(O)c3ccco3)N(Nc3ccccc3F)C2C(=O)N1c1ccccc1 (centres undefined),-0.754

row,SMILES,z-score
1,COC(=O)c1c(CC[C@@H](CO)NC(=O)N2CCC[C@H]2Cn2cc(C3(O)CCCCC3)nn2)oc(C(C)=O)c1C(=O)OC,-0.0302
2,C=C(/C(=C/C[C@H](OC(=O)c1ccncc1)c1ccc(CO)o1)c1cnc2ccccc2c1)C(C)C,-0.702
3,COCC(=C=CC[C@H](O)c1ccccc1OCCO)C[C@H](O)c1ccccn1,0.658
4,CC(C)c1ccc(NN2C(C(O)c3ccc(F)cc3)C=CC3C(=O)N(c4ccccc4)C(=O)C32)cc1 (centres undefined),-1.05
5,CO[C@H]1O[C@H](CO)[C@@H](OC(=O)Nc2ccc3c(c2)OCO3)[C@H](OC(=O)Nc2ccc3c(c2)OCO3)[C@@H]1OC(=O)Nc1ccc2c(c1)OCO2,-0.563
6,CCCNC(=O)[C@@H]1c2ccccc2C(=O)N(Cc2ccc(OC(F)(F)F)cc2)[C@H]1c1ccc(CO)cc1,0.289
7,CCOC(=O)C[C@H]1[C@H](OC(=O)c2cc3ccccc3oc2=O)[C@@H](NC(=O)c2ccccc2)c2cc(OCCCO)ccc2N1C(=O)c1ccccc1,0.312
8,CCCNC(=O)[C@@]1(C)c2ccccc2C(=O)N(c2ccc(C)cn2)[C@H]1c1ccc(CO)cc1,0.426
9,CC(C)C(O)C1C=CC2C(=O)N(c3ccccc3)C(=O)C2N1Nc1ccccc1 (centres undefined),0.325
10,CCCCC(CC)C(O)C1C=CC2C(=O)N(c3ccccc3)C(=O)C2N1Nc1ccc(C#N)cc1 (centres undefined),-0.423
11,COc1ccc(CCNC(=O)[C@@]2(Cc3ccccc3I)c3ccccc3C(=O)N(C3CCCCC3)[C@H]2c2ccc(CO)cc2)cc1,3.35
12,[N-]=[N+]=Nc1ccccc1C[C@@]1(C(N)=O)N=C(c2ccc(OCCCO)cc2)O[C@@H]1c1ccccc1N=[N+]=[N-],2.05
13,C=CCN1C(=O)[C@]2(CCS(=O)(=O)c3ccccc3)N=C(c3ccc(OCCCO)cc3)O[C@@H]2c2ccccc21,1.76
14,NC(=O)NCC#Cc1ccc2c(c1)[C@]1(C(=O)N2)[C@H](c2ccccc2OCCO)N2[C@H](c3ccccc3)[C@H](c3ccccc3)OC(=O)[C@H]2[C@@H]1C(=O)O,0.171
15,NCCCCCNC(=O)[C@H]1C[C@H]2C(=O)N3CCC[C@H]3C(=O)N2[C@H]1c1cccc(OCCO)c1,-0.413
16,COc1ccc([Si](C)(C)[C@@H]2[C@@H](CCO)O[C@]3(C(=O)N(Cc4cccc(NC(=O)[C@H](C)O)c4)c4ccccc43)[C@H]2C)cc1,-0.472
17,CCCCN1CC=CC23O[C@@H]4/C=C\CCCOC(=O)C4[C@H]2C(=O)N(CCO)[C@@H]3C1=O (some centres undefined),-0.246
